The panel holds about 83,000 compounds, 20% with a hit somewhere; the sample as a whole holds those more often.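 48-hour exposure, single concentration, 96-well plates; percent growth endpoint where 0 means no net growth. Active: below 10.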 Active and inactive are the calls of the source.
Key:
Experiment in all cases: NCI-60 one-dose screen, 48 h (100 = growth as untreated, 0 = no growth, -100 = all killed)
Conditions in all cases: 10 µM unless noted
[1] = system: DU-145 prostate
[2] = system: K-562 leukemia
[3] = system: MALME-3M melanoma
[4] = system: MDA-MB-231 breast
[5] = system: RXF 393 renal
[6] = system: SF-268 CNS
[7] = system: SF-295 CNS
[8] = system: SF-539 CNS
[9] = system: UACC-257 melanoma
[10] = system: M14 melanoma

Measured: growth

COc1ccc2c(c1)c(-c1nn3cc(-c4ccncc4)nc3s1)cn2C
inactive: [1] 93.9% | [2] 28.4% | [3] 89.9% | [4] 77% | [5] 83.2% | [6] 79% | [7] 75.3% | [8] 84% | [9] 116% | [10] 107%

O=C(/C=C/c1ccc(Cl)c(Cl)c1)Nc1ncc(Cc2ccc(Cl)c(Cl)c2)s1
active: [7] 7.58% | [10] -27.4%
inactive: [1] 49.5% | [2] 15.3% | [3] 79.8% | [4] 97.1% | [5] 104% | [6] 61.4% | [8] 60.5% | [9] 40.9%

O=C(Nc1ccc(Cl)c(C(F)(F)F)c1)Nc1ccc2c(ccn2C(=O)c2cccc(F)c2)c1
inactive: [1] 24.5% | [2] 11.4% | [3] 56% | [4] 87% | [5] 28.7% | [6] 55.4% | [8] 66.7% | [9] 60.6% | [10] 56.2%
active: [7] 5.17%

COc1cc(C(C)=C(c2ccc(OCCN(C)C)cc2)c2ccc(OCCN(C)C)cc2)ccc1F
inactive: [1] 102% | [2] 93.3% | [3] 92.6% | [4] 102% | [5] 90.6% | [6] 98.5% | [7] 100% | [8] 101% | [9] 111% | [10] 110%

CCCCCc1ccc(S(=O)(=O)Nc2cc(-c3csc(N)n3)ccc2OC)cc1
inactive: [1] 107% | [2] 83.9% | [3] 96.1% | [4] 92% | [5] 99.7% | [6] 94.7% | [7] 84.8% | [8] 89.7% | [9] 107% | [10] 103%

CN1CCN(c2ccc(Nc3nc(NCCNS(=O)(=O)c4ccccc4)c4sccc4n3)cc2)CC1
inactive: [1] 106% | [2] 84% | [3] 104% | [4] 102% | [5] 87.3% | [6] 79.6% | [7] 105% | [8] 95.4% | [9] 114%

c1ccc(-c2cn3c(-c4c[nH]c5ccccc45)csc3n2)cc1
inactive: [1] 94% | [2] 36.5% | [3] 69.6% | [4] 61.7% | [5] 83.2% | [6] 79.6% | [7] 77.6% | [8] 81.9% | [9] 54.2% | [10] 73%

C#Cc1nc(C(=O)NCCCCCCC(=O)NO)cs1
inactive: [9] 23% | [10] 16.6%
active: [1] -51.1% | [2] 5.86% | [3] -61% | [4] -71.8% | [5] -78.7% | [6] 2.01% | [7] -2.7% | [8] -80.1%

CC(C)[C@H]1c2[nH]c3ccccc3c2C[C@H]2C(=O)N(CCCCCCC(=O)NO)CC(=O)N12
inactive: [1] 92.4% | [2] 60.6% | [3] 31.1% | [4] 92.5% | [5] 87% | [6] 107% | [7] 95.2% | [8] 73.6% | [9] 57.7% | [10] 82.2%

O=[N+]([O-])c1ccc(NC(=S)NNC(=S)Nc2ccc(F)cc2)cc1
inactive: [1] 105% | [2] 49.8% | [3] 90.1% | [4] 92.4% | [5] 104% | [6] 95.1% | [7] 82.3% | [8] 94.9% | [9] 97.8% | [10] 92.1%

CN(C)S(=O)(=O)c1ccc(-c2nc(C(Cl)Cl)nc3cc(-c4ccc(F)cc4)nn23)cc1
active: [1] 5.97% | [2] 8.44% | [3] -11.5% | [4] 1.26% | [5] -19.2% | [10] 1.95%
inactive: [6] 19.4% | [7] 21.8% | [8] 31.7% | [9] 52.4%

CC(=O)N(O)CCCCCNC(=O)CCC(=O)N(O)CCCCCNC(=O)CCC(=O)N(O)CCCCCN(CCCCCCCCCC[P+](c1ccccc1)(c1ccccc1)c1ccccc1)CCCCCCCCCC[P+](c1ccccc1)(c1ccccc1)c1ccccc1
inactive: [1] 14.9% | [4] 16.4% | [6] 16.2% | [7] 12.7% | [10] 11%
active: [2] 9.98% | [3] -17.4% | [5] -9.88% | [8] -8.94% | [9] -10.9%

O=C1[C@@H]2Cc3c([nH]c4ccccc34)[C@@H](c3ccc(Cl)cc3)N2C(=O)CN1C1CCN(Cc2c(F)cccc2F)CC1
inactive: [1] 49.2% | [2] 16.8% | [3] 88.8% | [4] 66.4% | [5] 44.4% | [6] 39.2% | [7] 41.4% | [8] 60.9% | [9] 51.1% | [10] 14.4%

From PubChem BioAssay (NCI)
